Measured values reported in PubChem BioAssay AID2315 (National Center for Advancing Translational Sciences (NCATS), 2010).
Screen size: about 290,000 compounds; about 27,000 (9.3%) were called active. Only a selection was taken, and actives are over-represented in it overall. A number with no mark means an inactive call. Rule as the data show it: active = inhibition mostly above about 28% (no sharp cut-off); inactive = mostly below about 43%.

Experiment: A qHTS for Small Molecule Inhibitors of Shiga Toxin; also: 0% is about no effect
Conditions: Vero cells, Shiga toxin protein synthesis inhibition reporter; at 38.7 µM, stronger effect = higher value
`COc1ccc(Cc2nc3ccc(C(=O)N4CCC(N(C)C)C4)cc3o2)cc1` (centres undefined) gave an inhibition of 5%.
`CCOC(=O)N1CCN(Cc2nc3cc(NC(C)=O)ccc3n2C)CC1` showed an inhibition of -4.25%.
For `O=C(c1cc2ccccc2o1)N1CCN(Cc2ccccc2)CC1`, the inhibition was 22.5%.
In the case of `Cn1c(N2CCOCC2)c(C=O)c2ccccc21`, the inhibition was -1.16%.
In the case of `CCOC(=O)C1(CCOc2ccccc2)CCN(C(=O)c2cncs2)CC1`, the inhibition was -4.69%.
For `COc1ccc(C2Nc3ccccc3C(=O)N2c2ccc(Cl)cc2)cc1Cn1cc([N+](=O)[O-])cn1` (centres undefined), the inhibition was 115% (active).
With `Cc1cc(-c2ccc(C)c(S(=O)(=O)NCCCN(Cc3ccccc3)C(C)C)c2)on1` the inhibition was -6.03%.
Work on `O=C(Nc1ncc2c(n1)CC(c1ccco1)CC2=O)c1ccc(Cl)cc1` (centres undefined) yielded an inhibition of 1.6%.
For `NC(=O)c1nsc(C(=O)N(CCCN2CCOCC2)C(C(=O)NC2CCCCC2)c2ccc(Cl)cc2)c1N` (centres undefined), the inhibition was -2.14%.
`CN(Cc1ccc2nsnc2c1)Cc1nc(Cc2cccc(F)c2)no1` showed an inhibition of 1.39%.
In the case of `Cc1ccc(OCCOc2cccc(/C=N/NC(N)=O)c2)cc1`, the inhibition was 56.6% (active).
`Cc1ccc(N(CC(=O)NCC2CCCO2)C(=O)CNS(=O)(=O)c2ccc(Cl)cc2)cc1` (centres undefined) showed an inhibition of -7.51%.
For `COc1ccc(OC)c(CNC(=O)Cn2nc(C)c3c(C)n(-c4ccc(C)cc4)nc3c2=O)c1`, the inhibition was 26.2%.
For `COc1cccc(NC(=O)CN2CCN(CC(=O)Nc3ccccc3Cl)CC2)c1`, the inhibition was -8.02%.
Compound `Cc1cc(C)c(C#N)c(Nc2cccc(Br)c2)n1` has an inhibition of -8.95%.
Work on `COc1ccccc1NC(=O)/C=C/C(=O)O` yielded an inhibition of -5.02%.
`Cc1cc(C)c(S(=O)(=O)Nc2c(C)n(C)n(-c3ccccc3)c2=O)cc1[N+](=O)[O-]` showed an inhibition of -11.7%.
For `COc1cc(OC)c(C(=O)NC2CCCCCC2)cc1OC`, the inhibition was -10.7%.
For `CCN(CC(=O)Nc1ccc2c(c1)OCO2)S(=O)(=O)c1ccccc1`, the inhibition was 2.17%.
Compound `O=C(/C=C\c1ccc2c(c1)OCO2)NC1(C(=O)Nc2ccc3c(c2)OCCO3)CCCCC1` has an inhibition of -4.85%.
Compound `COc1ccccc1N1CCN(c2ccc([N+](=O)[O-])nc2)CC1` has an inhibition of 34.5%.
In the case of `COc1cccc(C(=O)Nc2nc3ccc(S(C)(=O)=O)cc3s2)c1`, the inhibition was 92.7% (active).
In the case of `Cc1cccc(C)c1NC(=O)CN1C(=O)C(C)Oc2ccccc21` (centres undefined), the inhibition was -3.24%.
`C[C@H](C(=O)CC(=O)OC(C)(C)C)[C@H](O)c1ccc(C(F)(F)F)cc1` gave an inhibition of 1.74%.
Compound `CCOC(=O)N1CCC(NC(=O)CCc2ccccc2)CC1` has an inhibition of -1.93%.
Compound `CCN(CCCNC(=O)c1ccc2c(c1)NC(=O)CN2C)c1cccc(C)c1` has an inhibition of -5.92%.
With `Cc1ccccc1OCC(=O)Nc1ccc(S(=O)(=O)N2CCOCC2)cc1` the inhibition was -7.1%.
With `CC(C)(C)c1ccc(C(=O)N2CCC(C(=O)N3CCCCC3)CC2)cc1` the inhibition was -4.15%.
In the case of `Cc1cc(CN(C)C(=O)c2cc(COc3ccc(C)c(C)c3)on2)n[nH]1`, the inhibition was 59.9% (active).
For `Cc1ccc(OCC(=O)Nc2ccc3oc(=O)ccc3c2)cc1C`, the inhibition was -5.7%.
With `COc1ccc(OCCCn2cccc2/C=C2/C(=N)N3OC(C)=CC3=NC2=O)cc1` the inhibition was 47.7% (active).
With `Cc1nc(NC(=O)C2CCCCC2)sc1C` the inhibition was 61.6% (active).
In the case of `Cc1cc(C(=O)NCCc2ccc(Cl)cc2)c(C)o1`, the inhibition was 87.4% (active).
`O=C(CN1CCN(c2ccc(O)cc2)CC1)Nc1ccc(-c2ccccc2)cc1` gave an inhibition of 2.35%.
With `COc1ccc(C(=O)NC2=NCCS2)c(OC)c1` the inhibition was 42% (active).
`N#CCSc1nc(-c2ccccc2)nc2ccc(F)cc12` showed an inhibition of 4.25%.
With `C[C@H](NC(=O)C1CC(=O)N(c2ccc3c(c2)OCCO3)C1)C(=O)N1CCC(C(=O)O)CC1` (some centres undefined) the inhibition was -10.9%.
`Cc1ccccc1Nc1c([N+](=O)[O-])ccc2nonc12` showed an inhibition of -12%.
In the case of `COc1ccc(C(CNC(=O)c2cc3c(s2)CCCC3)N2CCOCC2)cc1` (centres undefined), the inhibition was -16.3%.
For `COc1ccc(OCCC(=O)c2ccc(OC)cc2)cc1`, the inhibition was -6.88%.
`COc1nnc(-c2ccc(C)c(S(=O)(=O)N(C)C)c2)c2ccccc12` gave an inhibition of 22.7%.
In the case of `Cc1cc(C)nc(S/C=C/C(=O)c2ccccc2)n1`, the inhibition was 159% (active).
Work on `CCCOc1ccc(/C=N/NC(=O)C2CC2)c(OCCC)c1` yielded an inhibition of -6.76%.
Work on `O=C(Cc1ccccc1)N/N=C/c1ccc(Cl)cc1Cl` yielded an inhibition of 6.24%.
`O=C(COc1ccc(Cl)cc1Cl)NCCCNC(=O)c1cnccn1` gave an inhibition of -3.62%.
For `CC(=O)Nc1ccc(-c2csc(NC(=O)Nc3ccccc3)n2)cc1`, the inhibition was 42%.
In the case of `Cc1c(C(=O)NCC(c2ccco2)N2CCCC2)oc2ccc(Cl)cc12` (centres undefined), the inhibition was 49.7%.
With `CN(C(=O)COC(=O)CNC(=O)C12CC3CC(CC(C3)C1)C2)c1ccccc1` the inhibition was 11.2%.
Work on `Cc1ccc(C(=O)c2c(NC(=O)c3ccncc3)sc3c2CCCC3)cc1` yielded an inhibition of -0.844%.
For `Fc1cc(F)c2nc(N3CCOCC3)sc2c1`, the inhibition was 87.4% (active).
With `O=C(N/N=C/C=C/c1ccco1)c1cccs1` the inhibition was 104% (active).
In the case of `COc1ccc(-c2c(NC(=O)c3ccco3)oc3ccc(Cl)cc3c2=O)cc1`, the inhibition was -2.04%.
Compound `COc1ccccc1N1CC(C(=O)Nc2nnc(SCC(=O)NCC3CCCO3)s2)CC1=O` (centres undefined) has an inhibition of -8.54%.
`COc1ccc(C(C(=O)NC2CCCCC2)N(C(=O)c2snc(C(N)=O)c2N)c2ccccc2OC)cc1` (centres undefined) showed an inhibition of -17.5%.
For `CC(C)NC(=S)NN=C1CCCCCCCCCCC1`, the inhibition was 4.86%.
With `Cc1cc2cc(CNC(=O)c3cccs3)ccc2[nH]1` the inhibition was 21.3% (active).
Work on `O=C(COc1ccc(-c2ccccc2)cc1)NN=C1CCCC1` yielded an inhibition of -0.705%.
`CC1(C(=O)NNC(=S)NCC2CCCO2)CC1(Cl)Cl` (centres undefined) gave an inhibition of -2.83%.
`CCc1ccc2nc(N(CCCN(C)C)C(=O)c3ccc4c(c3)OCCO4)sc2c1` showed an inhibition of -6.1%.
Compound `O=C(Nc1ccc(NC(=O)c2ccccc2F)cc1)c1ccccc1F` has an inhibition of -6.19%.
For `O=C(CSc1nc(O)c(Cc2ccccc2)c(=O)[nH]1)Nc1nc2c(s1)CCCC2`, the inhibition was 40.8% (active).
`CC1=C(C(=O)NC2CC(C)(C)Cc3c2cnn3-c2ccc(C)cc2)OCCO1` (centres undefined) gave an inhibition of -2.9%.
Work on `COc1ccc(-c2nn(CCC#N)cc2C(=O)Nc2ccc(C(C)=O)cc2)cc1` yielded an inhibition of 25.5%.
Compound `Cc1ccc(OCC(=O)Nc2ccc(C(=O)O)cc2NC(=O)COc2ccc(C)c(C)c2)cc1C` has an inhibition of -6.8%.
For `Cn1c(CCN2CCCCCC2)nc2cc(NC(=O)Nc3ccccc3)ccc21`, the inhibition was 73.3% (active).
For `O=C(NC1CCCC1)C(c1c(F)cccc1Cl)N(C(=O)c1csnn1)C1CC1` (centres undefined), the inhibition was -2.62%.
`O=C(O)C1=NN(c2c(F)c(F)cc(F)c2F)C(=O)CC1` gave an inhibition of -10.3%.
Work on `CCc1cc(=O)oc2c(C)c(OCC(=O)NCCN3CCOCC3)ccc12` yielded an inhibition of -2.76%.
With `CC(C)NC(=O)COCc1cc(-c2ccc3c(c2)OCO3)on1` the inhibition was 45.3% (active).
`CCn1cc(CN2CCC(C(=O)Nc3cccc(-c4cccc(Cl)c4)c3)CC2)c(C)n1` showed an inhibition of -29.7%.
With `Cc1occc(=O)c1OCc1c(Cl)cccc1Cl` the inhibition was -6.59%.
In the case of `Cc1ccc2nc(NC(=O)C3CCN(S(=O)(=O)c4ccc5c(c4)oc(=O)n5C)CC3)sc2c1`, the inhibition was -20.5%.
For `COc1ccccc1N=Nc1c(O)[nH]c(=S)[nH]c1=O`, the inhibition was 29.2% (active).
With `COc1ccc(C2c3[nH]c4ccccc4c3C[C@H]3C(=O)N(CC(C)C)CC(=O)N23)c(OC)c1` (some centres undefined) the inhibition was -6.17%.
With `Cc1nc2ccccc2nc1N/N=C/c1ccc(O)cc1O` the inhibition was 55.6% (active).
Compound `COC(=O)c1ccc(COc2ccc(/C=C/C(=O)c3ccc(OC)c(CSCC(=O)O)c3)cc2OC)cc1` has an inhibition of 10.1%.
Compound `Oc1c(Br)cccc1/C=N/Nc1c(F)c(F)c(F)c(F)c1F` has an inhibition of 16%.
Work on `COc1ccc(CC(=O)NC(C)CCc2ccccc2)cc1` (centres undefined) yielded an inhibition of -4.86%.
For `Cc1cc(-n2cnc(-c3cn(C)nc3C)n2)no1`, the inhibition was 52.5% (active).
With `O=C(c1cn(-c2ccccc2)nc1-c1cccnc1)N1CCCCC1` the inhibition was -13.3%.
`CCc1nc2ccc(C(=O)N3CCN(c4cccc(Cl)c4)CC3)cc2nc1CC` showed an inhibition of -14%.
`COc1cc2c(cc1OC)C(C(=O)NCc1ccco1)C1c3ccccc3CCN1C2=O` (centres undefined) gave an inhibition of -23.5%.
Compound `Cc1ccc(CNC(=O)CCC(=O)N2CC(C)Sc3ccccc32)cc1` (centres undefined) has an inhibition of 10.9%.
For `COc1ccccc1OCc1nnc(SCC(N)=O)n1-c1ccccc1`, the inhibition was 7.34%.
With `CCCCOC(=O)Nc1nccs1` the inhibition was 7.37% (active).
With `O=C(/C=C/c1ccco1)Nc1ccc(Oc2ccccc2)cc1` the inhibition was 80.2% (active).
`Cc1ccc(N2CCN(c3ccc([N+](=O)[O-])cn3)CC2)c(C)c1` showed an inhibition of -5.14%.
`COc1ccccc1CCNC(=O)c1cnccn1` gave an inhibition of 10.7%.
For `CC(C)CNC(=O)COC(=O)/C=C/c1ccco1`, the inhibition was -5.59%.
`N#Cc1cccc(CN2CCC(=O)N([C@H](CO)c3ccccc3)CC2)c1` gave an inhibition of -4.45%.
For `CCOC(=O)C1CCCN(CCSc2ccc(C)cc2)C1` (centres undefined), the inhibition was 30%.
Work on `CCC1=NN2C(=N)/C(=C/c3cc(C)n(-c4ccccc4)c3C)C(=O)N=C2S1` yielded an inhibition of 6.12%.
Compound `COc1ccc(NS(=O)(=O)c2cccc3nsnc23)cc1Cl` has an inhibition of -3.74%.
In the case of `COC(=O)c1sccc1NC(=O)c1cc(OC)c(OC)c(OC)c1`, the inhibition was 14.1%.
